Measurements from PubChem BioAssay (EPA / NIEHS).
Records with an inconclusive call do not appear. Activity calls are given as the source filed them. The calls were made as follows, unless noted: active = hit-call score of the fitted dose curve at least 0.9, where 1 is the maximum; inactive = score below 0.9.

Assays:
[1] = ATG_XTT_Cytotoxicity: Cytotoxicity Assessment in the Attagene TRANS-FACTORIAL HepG2 Assay (AID 2283584; active = hit-call score of the fitted dose curve at least 0.9, where 1 is the maximum)
Summary of the method: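 XTT readout of cell number in transfected HepG2 cells, 24 h post-dosing; DMSO serves as negative control and baseline, with activity taken as loss of viability signal.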

[2] = read-out: matrix metalloproteinase-10 (MMP10), MMP10 (gene 4319); test: LTEA_HepaRG_MMP10: Life Technologies and Expression Analysis (LTEA) Assay for matrix metalloproteinase-10 (MMP10) using HepaRG (AID 2283517); settings: mRNA level, 48 h; actives raise or lower the signal
Summary of the method: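 Transcript levels come from Fluidigm qRT-PCR normalized to three housekeeping genes, with curves fitted bidirectionally against 0.5% DMSO. Human HepaRG cells were dosed for 48 hours at concentrations up to 100 uM.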

MYC, MYC (gene 4609) = test: LTEA_HepaRG_MYC: Life Technologies and Expression Analysis (LTEA) Assay for MYC using HepaRG (AID 2283518); settings: mRNA level, 48 h; actives raise or lower the signal
Summary of the method: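 qRT-PCR read-out of MYC transcript (Fluidigm TaqMan, housekeeping-normalized) after 48 h chemical exposure of HepaRG cells; eight concentrations, top 100 uM, half-log steps. Bidirectional curve fitting against 0.5% DMSO vehicle baseline.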

[3] = read-out: matrix metalloproteinase-3 (MMP3), MMP3 (gene 4314); test: LTEA_HepaRG_MMP3: Life Technologies and Expression Analysis (LTEA) Assay for matrix metalloproteinase-3 (MMP3) using HepaRG (AID 2283519); settings: mRNA level, 48 h; actives raise or lower the signal
Summary of the method: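 qRT-PCR read-out of MMP3 mRNA (normalised to three housekeeping genes) in HepaRG liver cells after 48 h chemical exposure; 8-point half-log series, top 100 uM, 0.5% DMSO vehicle. Bidirectional curve fitting against DMSO baseline.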

[4] = read-out: Paternally Expressed 10 (PEG10), PEG10 (gene 23089); test: LTEA_HepaRG_PEG10: Life Technologies and Expression Analysis (LTEA) Assay for Paternally Expressed 10 (PEG10) using HepaRG (AID 2283520); settings: mRNA level, 48 h; actives raise or lower the signal
Summary of the method: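 After 48 h exposure of differentiated HepaRG cells (0.5% DMSO vehicle, eight concentrations up to 100 uM, duplicates), PEG10 mRNA was measured by TaqMan qRT-PCR. Values were normalised to endogenous control genes and analysed bidirectionally against vehicle.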

[5] = read-out: Nuclear factor NF-kappa-B p105 subunit (Homo sapiens) (UniProt P19838); test: LTEA_HepaRG_NFKB1: Life Technologies and Expression Analysis (LTEA) Assay for Nuclear Factor Kappa B Subunit 1 (NFKB1) using HepaRG (AID 2283521); settings: mRNA level, 48 h; actives raise or lower the signal;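 also: differentiated human HepaRG liver cells in serum-free induction medium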
Summary of the method: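 Human HepaRG cells receive eight half-log concentrations, highest 100 uM, for 48 h. NFKB1 expression is then quantified by qRT-PCR and analysed for up- or down-regulation relative to 0.5% DMSO vehicle.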

[6] = read-out: Phosphatase and tensin (PTEN), PTEN (gene 5728); test: LTEA_HepaRG_PTEN: Life Technologies and Expression Analysis (LTEA) Assay for Phosphatase and tensin (PTEN) using HepaRG (AID 2283523); settings: mRNA level, 48 h; actives raise or lower the signal
Summary of the method: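 HepaRG, 48 h exposure, 8-pt half-log series from 100 uM top, 0.5% DMSO vehicle, duplicates. Readout: Fluidigm qRT-PCR of PTEN transcript; housekeeping normalization (ACTB, GAPDH, POLR2A). Gain or loss fitted relative to DMSO baseline.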

[7] = read-out: solute carrier (SLC22A1), SLC22A1 (gene 6580); test: LTEA_HepaRG_SLC22A1: Life Technologies and Expression Analysis (LTEA) Assay for solute carrier (SLC22A1) using HepaRG (AID 2283524); settings: mRNA level, 48 h; actives raise or lower the signal
Summary of the method: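 qRT-PCR readout (TaqMan, Fluidigm arrays) of SLC22A1 transcript, normalized to three housekeeping genes; bidirectional curve fit relative to 0.5% DMSO vehicle. Differentiated human HepaRG cells, 48 h chemical exposure, top concentration 100 uM, half-log steps, eight points.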

[8] = read-out: Nuclear factor erythroid 2-related factor 2 (Homo sapiens) (UniProt Q16236); test: LTEA_HepaRG_NFE2L2: Life Technologies and Expression Analysis (LTEA) Assay for Nuclear factor erythroid 2-related factor 2 (NFE2L2) Transcription Factor using HepaRG (AID 2283527); settings: mRNA level, 48 h; actives raise or lower the signal;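 also: TaqMan qRT-PCR transcript level normalised to ACTB GAPDH and POLR2A housekeeping genes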
Summary of the method: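 HepaRG, 48 h dosing, 8-pt half-log series from 100 uM in 0.5% DMSO, duplicates. Read-out: NFE2L2 mRNA by qRT-PCR (ACTB/GAPDH/POLR2A normalization). Bidirectional curve fit vs DMSO baseline.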

[9] = read-out: succinate dehydrogenase complex iron sulfur subunit B (SDHB), SDHB (gene 6390); test: LTEA_HepaRG_SDHB: Life Technologies and Expression Analysis (LTEA) Assay for succinate dehydrogenase complex iron sulfur subunit B (SDHB) using HepaRG (AID 2283528); settings: mRNA level, 48 h; actives raise or lower the signal
Summary of the method: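 A human HepaRG culture in serum-free induction medium received test chemicals for 48 h over an eight-point range capped at 100 uM. SDHB expression change was quantified by qRT-PCR.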

[10] = read-out: Signal transducer and activator of transcription 3 (Homo sapiens) (UniProt P40763); test: LTEA_HepaRG_STAT3: Life Technologies and Expression Analysis (LTEA) Assay for Signal transducer and activator of transcription (STAT3) using HepaRG (AID 2283529); settings: mRNA level, 48 h; actives raise or lower the signal
Summary of the method: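 HepaRG, 48 h exposure, 8-pt half-log series (top 100 uM), 0.5% DMSO vehicle, duplicates. Readout: STAT3 transcript by Fluidigm qRT-PCR, housekeeping-normalized; bidirectional fit vs DMSO baseline.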

[11] = read-out: sulfotransferase 2A1 (SULT2A1), SULT2A1 (gene 6822); test: LTEA_HepaRG_SULT2A1: Life Technologies and Expression Analysis (LTEA) Assay for sulfotransferase 2A1 (SULT2A1) using HepaRG (AID 2283531); settings: mRNA level, 48 h; actives raise or lower the signal
Summary of the method: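 HepaRG, 48 h chemical exposure, 8-pt half-log curve from 100 uM in 0.5% DMSO, duplicates. Readout: TaqMan qRT-PCR of SULT2A1 mRNA, housekeeping-normalized. Bidirectional fit vs DMSO baseline.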

[12] = read-out: Transforming Growth Factor (TGFB1), TGFB1 (gene 7040); test: LTEA_HepaRG_TGFB1: Life Technologies and Expression Analysis (LTEA) Assay for Transforming Growth Factor (TGFB1) Transporter using HepaRG (AID 2283533); settings: mRNA level, 48 h; actives raise or lower the signal
Summary of the method: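 qRT-PCR readout of TGFB1 transcript in HepaRG lysates, normalized to three housekeeping genes; gain or loss of signal fitted relative to 0.5% DMSO vehicle. Exposure: 48 h, 8-point curve from 100 uM, duplicate wells.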

TIMP1, TIMP1 (gene 7076) = test: LTEA_HepaRG_TIMP1: Life Technologies and Expression Analysis (LTEA) Assay for TIMP1 using HepaRG (AID 2283534); settings: mRNA level, 48 h; actives raise or lower the signal
Summary of the method: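 HepaRG, 48 h exposure, 8-pt half-log series from 100 uM in 0.5% DMSO, duplicates; TIMP1 transcript by Fluidigm qRT-PCR, housekeeping-normalized; bidirectional curve fit vs DMSO baseline.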

[13] = read-out: Tumor necrosis factor receptor 1 (TNFRSF1A), TNFRSF1A (gene 7132); test: LTEA_HepaRG_TNFRSF1A: Life Technologies and Expression Analysis (LTEA) Assay for Tumor necrosis factor receptor 1 (TNFRSF1A) using HepaRG (AID 2283535); settings: mRNA level, 48 h; actives raise or lower the signal
Summary of the method: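 HepaRG, 48 h plating then 48 h chemical exposure, serum-free induction media; 8-pt CRC from 100 uM, half-log, 0.5% DMSO vehicle, duplicates. Readout: TaqMan qRT-PCR (Fluidigm), housekeeping-gene normalized; bidirectional fit vs DMSO.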

[14] = read-out: Thyroid Hormone Responsive (THRSP), THRSP (gene 7069); test: LTEA_HepaRG_THRSP: Life Technologies and Expression Analysis (LTEA) Assay for Thyroid Hormone Responsive (THRSP) using HepaRG (AID 2283536); settings: mRNA level, 48 h; actives raise or lower the signal
Summary of the method: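 qRT-PCR read-out (Fluidigm TaqMan), housekeeping-normalized (ACTB/GAPDH/POLR2A). HepaRG, 48 h chemical exposure, 8-pt half-log series from 100 uM in 0.5% DMSO, duplicates. Bidirectional curve fit vs 0.5% DMSO baseline.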

[15] = read-out: UDP glucuronosyltransferase (UGT1A6), UGT1A6 (gene 54578); test: LTEA_HepaRG_UGT1A6: Life Technologies and Expression Analysis (LTEA) Assay for UDP glucuronosyltransferase (UGT1A6) using HepaRG (AID 2283539); settings: mRNA level, 48 h; actives raise or lower the signal
Summary of the method: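 qRT-PCR readout of UGT1A6 mRNA (normalized to ACTB/GAPDH/POLR2A) in differentiated HepaRG cells after 48 h chemical exposure; 8 concentrations, top 100 uM, half-log steps, 0.5% DMSO. Bidirectional curve fit relative to DMSO baseline.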

[16] = read-out: X-box binding protein 1 (XBP1), XBP1 (gene 7494); test: LTEA_HepaRG_XBP1: Life Technologies and Expression Analysis (LTEA) Assay for X-box binding protein 1 (XBP1) using HepaRG (AID 2283540); settings: mRNA level, 48 h; actives raise or lower the signal
Summary of the method: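 HepaRG, 48 h exposure, 8-pt half-log CRC top 100 uM, 0.5% DMSO vehicle, duplicates. Readout: TaqMan qRT-PCR of XBP1 mRNA, housekeeping-normalised (ACTB/GAPDH/POLR2A); bidirectional fit vs DMSO baseline.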

[17] = read-out: Cellular tumor antigen p53 (Homo sapiens) (UniProt P04637); test: LTEA_HepaRG_TP53: Life Technologies and Expression Analysis (LTEA) Assay for Tumor Protein P53 (TP53) using HepaRG (AID 2283537); settings: mRNA level, 48 h; actives raise or lower the signal
Summary of the method: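 Gain or loss of TP53 mRNA signal is scored relative to 0.5% DMSO after 48 h chemical treatment of HepaRG liver cells, tested in duplicate at eight half-log concentrations up to 100 uM.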

[18] = TOX21_p53_BLA_p2_viability: Viability Assessment in the Tox21 HCT-116 p53 Agonism Beta-lactamase Assay, Phase 2 (AID 2283591; active = hit-call score of the fitted dose curve at least 0.9, where 1 is the maximum;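 also: compound exposure lasted 16 h at 37 °C; actives lower the ATP signal meaning cytotoxicity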)
Summary of the method: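 HCT116 p53-bla cells, 4000/well, dosed after 5 h plating (217-fold dilution of DMSO stocks) and incubated 16 h at 37C. Viability taken as cellular ATP by CellTiter-Glo luminescence after 30 min RT; signal loss marks cytotoxicity.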

Measured: outcome

Sequence of Nuclear factor erythroid 2-related factor 2 (Homo sapiens) (Q16236 whole entry, looked up): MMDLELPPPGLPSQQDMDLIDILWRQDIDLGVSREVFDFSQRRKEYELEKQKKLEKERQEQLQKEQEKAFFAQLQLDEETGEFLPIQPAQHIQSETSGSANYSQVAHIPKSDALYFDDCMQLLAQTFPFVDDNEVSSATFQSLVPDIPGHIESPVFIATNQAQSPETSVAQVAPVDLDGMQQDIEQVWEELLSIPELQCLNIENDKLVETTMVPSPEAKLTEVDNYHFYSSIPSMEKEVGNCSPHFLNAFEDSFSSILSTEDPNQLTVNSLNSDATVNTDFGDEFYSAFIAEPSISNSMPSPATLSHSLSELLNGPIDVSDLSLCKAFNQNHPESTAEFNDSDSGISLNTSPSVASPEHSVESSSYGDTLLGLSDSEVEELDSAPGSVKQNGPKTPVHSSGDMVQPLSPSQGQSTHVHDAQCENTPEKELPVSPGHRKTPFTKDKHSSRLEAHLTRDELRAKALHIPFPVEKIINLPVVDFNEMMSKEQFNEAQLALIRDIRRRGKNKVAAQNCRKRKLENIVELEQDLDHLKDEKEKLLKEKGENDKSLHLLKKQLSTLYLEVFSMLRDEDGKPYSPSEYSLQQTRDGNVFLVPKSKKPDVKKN
Sequence of Signal transducer and activator of transcription 3 (Homo sapiens) (P40763 whole entry, looked up): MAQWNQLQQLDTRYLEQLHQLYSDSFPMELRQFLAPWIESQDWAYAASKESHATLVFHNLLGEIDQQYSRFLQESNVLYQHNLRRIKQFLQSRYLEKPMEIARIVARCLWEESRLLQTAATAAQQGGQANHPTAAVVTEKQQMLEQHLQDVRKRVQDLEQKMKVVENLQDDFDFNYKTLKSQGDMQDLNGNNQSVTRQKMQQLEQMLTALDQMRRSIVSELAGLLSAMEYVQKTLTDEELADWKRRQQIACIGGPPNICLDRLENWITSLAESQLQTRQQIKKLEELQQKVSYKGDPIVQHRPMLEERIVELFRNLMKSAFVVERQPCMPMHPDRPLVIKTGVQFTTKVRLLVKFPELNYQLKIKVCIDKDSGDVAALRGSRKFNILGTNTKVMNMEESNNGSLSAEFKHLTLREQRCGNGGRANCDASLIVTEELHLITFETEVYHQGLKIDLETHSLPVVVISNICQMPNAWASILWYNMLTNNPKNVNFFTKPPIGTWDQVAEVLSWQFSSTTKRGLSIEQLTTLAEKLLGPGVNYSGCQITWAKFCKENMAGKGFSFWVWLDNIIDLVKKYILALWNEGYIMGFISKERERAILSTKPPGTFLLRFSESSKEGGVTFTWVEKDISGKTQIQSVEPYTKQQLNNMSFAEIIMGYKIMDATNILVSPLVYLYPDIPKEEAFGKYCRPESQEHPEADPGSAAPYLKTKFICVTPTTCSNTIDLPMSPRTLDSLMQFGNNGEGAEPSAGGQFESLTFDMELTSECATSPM
Sequence of Nuclear factor NF-kappa-B p105 subunit (Homo sapiens) (P19838 whole entry, looked up): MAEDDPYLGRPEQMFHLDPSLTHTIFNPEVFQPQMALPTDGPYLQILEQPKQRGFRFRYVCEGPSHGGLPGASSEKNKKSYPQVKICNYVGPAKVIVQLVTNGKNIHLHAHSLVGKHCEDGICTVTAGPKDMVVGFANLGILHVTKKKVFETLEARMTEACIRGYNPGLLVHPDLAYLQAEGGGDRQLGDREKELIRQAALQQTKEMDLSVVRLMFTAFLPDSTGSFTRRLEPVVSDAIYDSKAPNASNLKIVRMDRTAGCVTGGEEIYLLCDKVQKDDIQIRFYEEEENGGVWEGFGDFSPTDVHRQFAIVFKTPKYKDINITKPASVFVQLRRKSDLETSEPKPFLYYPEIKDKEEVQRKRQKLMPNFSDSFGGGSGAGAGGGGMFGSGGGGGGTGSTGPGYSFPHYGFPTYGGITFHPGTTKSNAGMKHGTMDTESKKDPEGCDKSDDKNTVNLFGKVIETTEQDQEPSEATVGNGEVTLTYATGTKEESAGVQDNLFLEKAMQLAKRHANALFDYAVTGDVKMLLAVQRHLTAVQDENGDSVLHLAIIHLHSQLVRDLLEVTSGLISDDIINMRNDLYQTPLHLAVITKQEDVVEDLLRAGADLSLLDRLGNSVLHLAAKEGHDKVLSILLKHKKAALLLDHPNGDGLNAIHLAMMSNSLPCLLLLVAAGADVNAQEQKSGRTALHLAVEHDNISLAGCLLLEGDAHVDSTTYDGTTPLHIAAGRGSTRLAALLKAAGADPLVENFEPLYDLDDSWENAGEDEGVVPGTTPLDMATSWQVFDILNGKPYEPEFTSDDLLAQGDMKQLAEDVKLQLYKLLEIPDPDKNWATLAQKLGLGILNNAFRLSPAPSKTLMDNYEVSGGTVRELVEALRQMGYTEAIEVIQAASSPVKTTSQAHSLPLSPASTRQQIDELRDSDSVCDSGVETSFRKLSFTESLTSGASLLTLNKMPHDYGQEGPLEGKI
Sequence of Cellular tumor antigen p53 (Homo sapiens) (P04637 whole entry, looked up): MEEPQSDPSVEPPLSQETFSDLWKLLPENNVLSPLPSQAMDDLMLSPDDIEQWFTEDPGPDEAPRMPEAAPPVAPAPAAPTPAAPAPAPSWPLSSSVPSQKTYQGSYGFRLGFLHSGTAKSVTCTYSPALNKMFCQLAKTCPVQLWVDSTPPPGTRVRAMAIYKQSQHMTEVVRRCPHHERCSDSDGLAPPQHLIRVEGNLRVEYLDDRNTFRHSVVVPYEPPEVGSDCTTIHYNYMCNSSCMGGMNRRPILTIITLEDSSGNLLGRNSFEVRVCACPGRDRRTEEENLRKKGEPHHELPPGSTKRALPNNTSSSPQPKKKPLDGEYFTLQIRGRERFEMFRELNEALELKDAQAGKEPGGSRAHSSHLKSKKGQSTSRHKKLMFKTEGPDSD

O=S(=O)(c1ccc(OCc2ccccc2)cc1)c1ccccc1O
inactive: [1]

Cn1sccc1=O
inactive: [1]

CCCCC=O
inactive: [2] | MYC, MYC (gene 4609) | [3] | [4] | [5] | [6] | [7] | [8] | [9] | [10] | [11] | [12] | TIMP1, TIMP1 (gene 7076) | [13] | [14] | [15] | [16] | [1]

CCCCCCCCC(C)=O
inactive: [1]

O=C(c1ccccc1)c1ccccc1
inactive: [2] | MYC, MYC (gene 4609) | [3] | [4] | [6] | [7] | [9] | [10] | [11] | [12] | TIMP1, TIMP1 (gene 7076) | [13] | [14] | [17] | [15] | [16] | [1] | [18]

CCOC=C(C(=O)OCC)C(=O)OCC
inactive: [1]

CCOC(=O)c1nc(C(Cl)(Cl)Cl)n(-c2ccc(Cl)cc2Cl)n1
inactive: [1]

CCCCC(CC)C(=O)O (stereo unspecified)
inactive: [2] | MYC, MYC (gene 4609) | [3] | [4] | [6] | [7] | [8] | [9] | [10] | [11] | [12] | TIMP1, TIMP1 (gene 7076) | [13] | [14] | [15] | [16] | [1]

O=C1NS(=O)(=O)c2ccccc21
inactive: [2] | MYC, MYC (gene 4609) | [3] | [4] | [6] | [7] | [8] | [9] | [10] | [11] | [12] | TIMP1, TIMP1 (gene 7076) | [13] | [14] | [15] | [16] | [1]

C=COC(=O)C(C)(C)CCCCCC
inactive: [1]
